According to PubChem BioAssay (NCI):
This is part of a sample that, as a whole, favours compounds with a hit. Of some 83,000 tested, about 20% had one in any assay.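 For each line, cells grew in 96-well plates with the test compound present at a single concentration for 48 hours.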 Unmarked numbers belong to inactive results. Activity calls are given as the source filed them. The calls were made as follows: active = growth percent below 10; inactive = the rest.

Tests used:
Assay in all cases: NCI-60 one-dose screen, 48 h (100 = growth as untreated, 0 = no growth, -100 = all killed)
Conditions in all cases: 10 µM unless noted
DU-145 prostate = system: DU-145 prostate
K-562 leukemia = system: K-562 leukemia
MALME-3M melanoma = system: MALME-3M melanoma
MDA-MB-231 breast = system: MDA-MB-231 breast
RXF 393 renal = system: RXF 393 renal
SF-268 CNS = system: SF-268 CNS
SF-295 CNS = system: SF-295 CNS
SF-539 CNS = system: SF-539 CNS
UACC-257 melanoma = system: UACC-257 melanoma
M14 melanoma = system: M14 melanoma
HCT-15 colon = system: HCT-15 colon
HT29 colon = system: HT29 colon
SNB-75 CNS = system: SNB-75 CNS
SNB-19 CNS = system: SNB-19 CNS
U251 CNS = system: U251 CNS
PC-3 prostate = system: PC-3 prostate
SK-MEL-5 melanoma = system: SK-MEL-5 melanoma
UACC-62 melanoma = system: UACC-62 melanoma
LOX IMVI melanoma = system: LOX IMVI melanoma
SK-MEL-28 melanoma = system: SK-MEL-28 melanoma

O=C(CSc1nc2ccccc2c(=O)n1-c1ccc(S(=O)(=O)Nc2ccc(Cl)nn2)cc1)Nc1ccc(S(=O)(=O)Nc2ccc(Cl)nn2)cc1
growth (DU-145 prostate): 107% | growth (K-562 leukemia): 88.1% | growth (MALME-3M melanoma): 102% | growth (MDA-MB-231 breast): 102% | growth (RXF 393 renal): 102% | growth (SF-268 CNS): 101% | growth (SF-295 CNS): 102% | growth (SF-539 CNS): 103% | growth (UACC-257 melanoma): 101% | growth (M14 melanoma): 111% | growth (HCT-15 colon): 100% | growth (HT29 colon): 106% | growth (SNB-75 CNS): 96.1% | growth (SNB-19 CNS): 101% | growth (U251 CNS): 102% | growth (PC-3 prostate): 100% | growth (SK-MEL-5 melanoma): 97.2% | growth (UACC-62 melanoma): 94% | growth (LOX IMVI melanoma): 90.4% | growth (SK-MEL-28 melanoma): 106%

Cc1ccc(/C(N)=N/C(N)=N/c2nc3ccccc3s2)cc1
growth (DU-145 prostate): 96.5% | growth (K-562 leukemia): 82.5% | growth (MALME-3M melanoma): 110% | growth (MDA-MB-231 breast): 89.9% | growth (RXF 393 renal): 103% | growth (SF-268 CNS): 103% | growth (SF-295 CNS): 32.9% | growth (SF-539 CNS): 108% | growth (UACC-257 melanoma): 111% | growth (M14 melanoma): 107% | growth (HCT-15 colon): 52.2% | growth (HT29 colon): 110% | growth (SNB-75 CNS): 96.5% | growth (SNB-19 CNS): 95.3% | growth (U251 CNS): 82% | growth (PC-3 prostate): 63.5% | growth (SK-MEL-5 melanoma): 91% | growth (UACC-62 melanoma): 91.9% | growth (LOX IMVI melanoma): -17% (active) | growth (SK-MEL-28 melanoma): 116%

O=C1/C(=C/c2cc(F)cc(F)c2)Cc2cc3c(cc21)OCO3
growth (DU-145 prostate): 54.4% | growth (K-562 leukemia): 18.4% | growth (MALME-3M melanoma): 37.9% | growth (MDA-MB-231 breast): 40.5% | growth (RXF 393 renal): 29% | growth (SF-268 CNS): 64.7% | growth (SF-295 CNS): 35.6% | growth (SF-539 CNS): 33.1% | growth (UACC-257 melanoma): 73.6% | growth (M14 melanoma): 20.2% | growth (HCT-15 colon): 27.2% | growth (HT29 colon): 22.1% | growth (SNB-75 CNS): 6.56% (active) | growth (SNB-19 CNS): 49.7% | growth (U251 CNS): 43.4% | growth (PC-3 prostate): 25.3% | growth (SK-MEL-5 melanoma): 23.6% | growth (UACC-62 melanoma): 24.3% | growth (LOX IMVI melanoma): 38.5% | growth (SK-MEL-28 melanoma): 57.8%

CN(C)c1cccc2c(S(=O)(=O)Nc3cccc(-c4csc(NC(=O)CCCCCN5CCN(CCO)CC5)n4)c3)cccc12
growth (DU-145 prostate): 90.6% | growth (K-562 leukemia): 7.77% (active) | growth (MALME-3M melanoma): 55.9% | growth (MDA-MB-231 breast): 84.1% | growth (RXF 393 renal): 66.7% | growth (SF-268 CNS): 93.5% | growth (SF-295 CNS): 60.5% | growth (SF-539 CNS): 54.7% | growth (UACC-257 melanoma): 78.3% | growth (M14 melanoma): 73.7% | growth (HCT-15 colon): 90.6% | growth (HT29 colon): 17% | growth (SNB-75 CNS): 80.1% | growth (SNB-19 CNS): 87.9% | growth (U251 CNS): 70.2% | growth (PC-3 prostate): 72.3% | growth (SK-MEL-5 melanoma): 79.2% | growth (UACC-62 melanoma): 94.1% | growth (LOX IMVI melanoma): 12.9% | growth (SK-MEL-28 melanoma): -7.14% (active)

CN1CCN(c2ccc(Nc3nc(NCCNS(=O)(=O)c4ccccc4)c4sccc4n3)cc2)CC1
growth (DU-145 prostate): 106% | growth (K-562 leukemia): 84% | growth (MALME-3M melanoma): 104% | growth (MDA-MB-231 breast): 102% | growth (RXF 393 renal): 87.3% | growth (SF-268 CNS): 79.6% | growth (SF-295 CNS): 105% | growth (SF-539 CNS): 95.4% | growth (UACC-257 melanoma): 114% | growth (M14 melanoma): 106% | growth (HCT-15 colon): 95.2% | growth (HT29 colon): 99.6% | growth (SNB-75 CNS): 81.5% | growth (SNB-19 CNS): 98.9% | growth (U251 CNS): 103% | growth (PC-3 prostate): 95.4% | growth (SK-MEL-5 melanoma): 97.4% | growth (UACC-62 melanoma): 96.4% | growth (LOX IMVI melanoma): 108% | growth (SK-MEL-28 melanoma): 104%

COCCOc1ccc2ncc(C#Cc3cncc(C(=O)Nc4ccc(CN5CCN(C)CC5)c(C(F)(F)F)c4)c3)n2n1
growth (DU-145 prostate): 7.72% (active) | growth (K-562 leukemia): -18% (active) | growth (MALME-3M melanoma): -72.3% (active) | growth (MDA-MB-231 breast): -28.5% (active) | growth (RXF 393 renal): -91.2% (active) | growth (SF-268 CNS): -19.6% (active) | growth (SF-295 CNS): 31% | growth (SF-539 CNS): 8.57% (active) | growth (UACC-257 melanoma): 28.1% | growth (M14 melanoma): -90.5% (active) | growth (HCT-15 colon): 0.122% (active) | growth (HT29 colon): 15.6% | growth (SNB-75 CNS): 4.29% (active) | growth (SNB-19 CNS): 18.1% | growth (U251 CNS): 37.9% | growth (PC-3 prostate): 35% | growth (SK-MEL-5 melanoma): 67.4% | growth (UACC-62 melanoma): 31.5% | growth (LOX IMVI melanoma): -88.9% (active) | growth (SK-MEL-28 melanoma): -49.4% (active)

N#Cc1c(-c2cccs2)cc(-c2cnccn2)nc1SCC(=O)N/N=C/c1ccccc1
growth (DU-145 prostate): 14% | growth (K-562 leukemia): 46.5% | growth (MALME-3M melanoma): 4.87% (active) | growth (MDA-MB-231 breast): 46.5% | growth (RXF 393 renal): -16.4% (active) | growth (SF-268 CNS): 56.4% | growth (SF-295 CNS): 60.9% | growth (SF-539 CNS): 56.1% | growth (UACC-257 melanoma): 68.2% | growth (M14 melanoma): 37% | growth (HCT-15 colon): 39.1% | growth (HT29 colon): 37.3% | growth (SNB-75 CNS): 12.6% | growth (SNB-19 CNS): 39.7% | growth (U251 CNS): 11.9% | growth (PC-3 prostate): 65.2% | growth (SK-MEL-5 melanoma): 4.1% (active) | growth (UACC-62 melanoma): 55.3% | growth (LOX IMVI melanoma): -28.7% (active) | growth (SK-MEL-28 melanoma): 43.9%
